Among the data in PubChem BioAssay AID651951 (The Scripps Research Institute Molecular Screening Center, 2012) are inhibition values, retold here.

Among all 2,400 compounds or so, about 1,100 (46%) were called active. So high a share suggests a set chosen from earlier hits. The list is a sample of the results. Values without a mark were called inactive.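 The calls were made as follows: active = inhibition above the run cutoff, the mean inhibition of all test compounds plus 3 SD (cut at about 49% in these data); inactive = the rest.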

A word on the inhibition: it is how much of the control response was suppressed.

For the assay, the target named is Trace amine-associated receptor 1 (Homo sapiens) (UniProt Q96RJ0). The experiment in a line: TAAR1 desensitization by agonist hits, confirmation, counter-screen for TAAR1 agonist project, cell-based, fluorescence, tachyphylaxis (AID 651951).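 Also: beta-PEA stimulus applied at its EC80; loss of beta-PEA calcium signal after compound pretreatment read as receptor desensitization; 0% = DMSO with beta-PEA at EC80 and 100% = DMSO alone without agonist.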 The settings on record: CHO RD-HGA16 hTAAR1, Fluo-8 calcium, beta-PEA response inhibition; at 3 µM; stronger effect = higher value.
Trace amine-associated receptor 1 (Homo sapiens), sequence (Q96RJ0 whole entry, looked up): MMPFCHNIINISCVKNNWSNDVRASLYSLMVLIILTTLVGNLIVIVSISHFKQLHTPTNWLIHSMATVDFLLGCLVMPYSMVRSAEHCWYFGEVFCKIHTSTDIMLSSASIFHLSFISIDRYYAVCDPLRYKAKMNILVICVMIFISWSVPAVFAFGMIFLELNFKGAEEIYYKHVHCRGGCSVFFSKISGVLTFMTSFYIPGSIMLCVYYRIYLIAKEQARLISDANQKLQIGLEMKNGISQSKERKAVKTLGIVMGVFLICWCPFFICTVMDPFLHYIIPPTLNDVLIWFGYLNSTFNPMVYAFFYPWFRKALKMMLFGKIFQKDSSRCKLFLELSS
Take `NCC(O)c1ccc(O)cc1` (centres undefined): the inhibition is 53.1% (active).

As to `CCCCC(=O)N/N=C/c1c(O)n(CC)c(=S)n(CC)c1=O`, the inhibition was 88% (active). Turning to `Clc1ccc2nc3c(c(-c4ccccc4)c2c1)CNCC3`, the inhibition is 39.3%. As to `CCC(=NCCc1ccccc1)c1c(O)n(C2CCCCC2)c(=O)[nH]c1=O`, the inhibition was 55.8% (active).

Regarding `Cc1cccc(N2C(=O)NC(=O)/C(=C\c3cnn(-c4ccccc4)c3)C2=O)c1`, the inhibition is 54.4% (active). Next, `CC(Cc1ccccc1)NC=O` (centres undefined): 78.2% (active); `COc1ccc(Br)cc1CNCCc1cccc(Cl)c1`: 40%; `c1ccc(CCNC2CCCCCC2)cc1`: 91% (active).

Regarding `O=C1NC(=O)N(Cc2ccco2)C(=O)/C1=C\c1ccc(-c2ccc(F)cc2)o1`, the inhibition was 42.5%.
